The supplement of paper PMC11417369
Over roughly 25,000 sequences, “ln(normalized median fluorescence intensity)” has its median near 6.7; the highest 2% begin near 10. The sample holds the highest values, similar sequences and a random draw of the others, so the mix is not that of the screen.

System: PfHDP1 homeodomain (GST-tagged)
Assay: gcPBM binding intensity (ln(normalized median fluorescence intensity)); higher = stronger DNA binding
Summary of the method: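 An Agilent 4 × 180k array carrying primer-extended double-stranded 36-bp intergenic genomic probes and negative controls received GST-tagged P. falciparum DNA-binding domains expressed in E. coli, about 25 μg on average, for 1 h. The binding buffer contained 1× PBS, 1% milk, 0.2 mg/ml BSA, 0.5% salmon testes DNA and 0.03% Triton X-100. Binding intensity is the top Masliner-normalised natural-log median intensity across replicate spots of either probe orientation, read after Alexa488 anti-GST antibody staining and a 488 nm scan.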

In order of rising “gcPBM binding intensity (ln)” value:
1. TATTATTGTCTTTCAAAAAAAAAAAAAAAAAAAAAA [CACACA_negctrl_site1242]  6.11
2. AATATATCAAAAATGATGACATAAATATATTAATTT [GTGCAC_negctrl_site530]  6.13
3. TAATACTTTTAATCTACACACGCTGAGACATGCTTT [CACACA_site1484]  6.14
4. ATATGTATTTATATATGTTTGATTTTTTTTTTTTTT [TGCATGCA_negctrl_site506]  6.23
5. TATTGTATTTCATATTGTACTAAAAAAAAAAAAAAG [XGTACX_site6694]  6.24
6. TATAAATAAAAATATACACACTGTATTATTGTAATA [CACACA_site7721]  6.24
7. TTTTTGATGAAATATTATTTTCCTGACTTGGATTAA [CACACA_negctrl_site148]  6.27
8. TAATATTACATTTATTGTACTTTGTTTTTATTTTAT [XGTACX_site1605]  6.27
9. ATATATATGTGAAAATCACACATTGCTTATCTGTAA [CACACA_site6044]  6.3
10. CAAAACATTTTATCTACACACATATATAAATAAATA [CACACA_site3220]  6.36
11. ATATCTATAATAAATACACACATTTATATAGATAAA [CACACA_site7518]  6.38
12. CGTAATAAAAACAAATGTACATGACCTGGACAGGTT [XGTACX_site6560]  6.4
13. TTTTTTTTTTTTTTTTGTACTCATATCTACTATCAT [XGTACX_site274]  6.44
14. ATATATTTTTTGAATACACACATATTATCTGTAATA [CACACA_site4826]  6.45
15. CAATGCTTTATCAATACATGCATATATATAGAAATA [TGCATGCA_site857]  6.46
16. TTACATATTTTCATTTGTACATATTCATTTTTTTTC [XGTACX_site6988]  6.47
17. TCTTTAACAAGTTAAACACACATACCTATATACATA [CACACA_site7237]  6.47
18. TAATGATAAATACATACACACAAAAAATGATATATA [CACACA_site7258]  6.48
19. TCTTTCTTATTTTAATGATATTTATTCATTCCAGTT [CACACA_negctrl_site1679]  6.52
20. TTTTGAAGTAACAAATAAATAAATAAATATATAAAA [GTGCAC_negctrl_site517]  6.53
21. TCAATAAATATACATACATGCATACATACATACATA [TGCATGCA_site197]  6.53
22. CAAACAATTAAACAAACACACATATACATGTATATA [CACACA_site2060]  6.54
23. GTATTATATTTCAACTGTACGTAAAACTATTAAAAT [XGTACX_site3679]  6.55
24. GTTTTTAATGTTTTGACATGCAATATTAAAAATAAT [TGCATGCA_site174]  6.57
25. ATAAATCCCAAAACCTTGCAAGACAACGTTTGATCA [CACACA_negctrl_site1327]  6.57
26. TGTATAAAAGTTTATACACACATTTGATATATTTCA [CACACA_site6606]  6.58
27. GCACATATGAATATAATACACACTTGTATTATTAAT [CACACA_site1841]  6.59
28. TTAATATTCCAGCTTTGTACATATATATATTATAAA [XGTACX_site7954]  6.6
29. AGAAAGAAAATATATACACACAAAAAAAAATATATA [CACACA_site1412]  6.61
30. AAATTTATATATAGTTGTACAAAAATATGTTTCGTA [XGTACX_site4801]  6.62
31. AAAAAAAAAAAAAACACACACAAATTTAATATATAT [CACACA_site1695]  6.64
32. AAATGTGTTAATGTGCGTACACATATATATAATATT [XGTACX_site2792]  6.66
33. ATACTATAATATAAAACACACATATGTACCTTCTAA [CACACA_site7323]  6.67
34. TATCGAGCCATTTTTACATGCAATTATACATAATTT [TGCATGCA_site987]  6.73
35. AATATATATTTATAAACACACACCAAAATTTGTGCT [CACACA_site3091]  6.82
36. TAGTTTTTATATAGCACACATATTGTGATTATGTAT [CACACA_site1196]  6.83
37. AAAATATTTATATTTACACACACATAATACATATAT [CACACA_site32]  6.84
38. TTACACAAACAAATTATGGACACATAAGTAAAAGGA [CACACA_negctrl_site1622]  6.97
39. TCCTTATATTGGCACACACACACAATAAAATGAAAA [CACACA_site4715]  7.07
40. TTCCCAACATGATATTGTACATTTAATTATAATTAA [XGTACX_site7029]  7.08
41. AAATAATTTATATATTGTACAAATATTAAATGCGAA [XGTACX_site3390]  7.16
42. ATAACCTAATAATACACACACATGAATATATATAAT [CACACA_site4689]  7.17
43. AAATAAAATTTTATGTGTACGCAAAAAGTTGTAAGC [XGTACX_site8911]  7.29
44. AAAAAAAAAATGAGCACACATAAATAAAAACAAACA [CACACA_site1573]  7.39
45. TTATAAAATGGGCAAACACACACAAAAAAAAGATAT [CACACA_site8476]  7.42
46. TTATTTTTTTTATATATATGTATAAATATATATATA [XGTACX_negctrl_site441]  7.84
47. TTCTTGTTCCTGAAAGTGCATATAACAAAAATAACA [GTGCAC_site9635]  8.06
48. TTATCTCTACAAAGTGCACACACGTAAAAACATATA [CACACA_site3957]  8.98
49. TTTTTTTTTTTTTGCACACACCATATTTATAGAAAT [CACACA_site5772]  9.04
50. AAAATGAAGAAGTGCACACATATATATATTTATATA [CACACA_site507]  9.11
51. TATATATATATATATATTTTAAATGATATAAATGGT [TGCATGCA_negctrl_site152]  9.23
52. ATTAAATTTCCTTGAGTGCACATTTTGTTAAAATAT  9.29
53. AAAATATATTCAACTTGTACATATATATATATATAT [XGTACX_site7629]  9.4
54. CTTATGTGCATACCTACACACTTACATATATATATA [CACACA_site8973]  9.47
55. AAATGAATATTCATAGTGCAATATATAAATGAAAAT  9.5
56. ATAATTATTCTTATGGTGCACTGAATATACATGTTG [GTGCAC_site9760]  9.5
57. CCTCATCCACTATGCACACAAAAAAGAAATACACTA [CACACA_site3422]  9.52
58. GTGTATTTTGTGCGCACACACATGCAAAAAGAAATA [CACACA_site6660]  9.54
59. TTGTGGATTTTGTGCGCACACACATGCAAAAAGAAA [CACACA_site1147]  9.58
60. ATTCTATTATCCTTTGCACACAAAATAAATGAAAAA [CACACA_site3030]  9.63
61. TATTAATATATAGTAGTGCAATAAAGATATACTGAA  9.67
62. TCTATTATCCTTTGCACACAAAATAAATGAAAAAAT [CACACA_site3029]  9.75
63. TTGCAATAATGTTGCACACTAAATAGTCATATATAA [CACACA_site263]  9.77
64. TTATTTTCTTTCTATGCACACGCACGTATTTGCCCA [CACACA_site9104]  9.79
65. GATATCCTTATATTTGCACACACACCCAATAAAATG [CACACA_site1028]  9.87
66. TATTTTTCCCTATGCACACACACCGTATATATAATA [CACACA_site4758]  10.1
67. TATATCTTACTTTTTGCACACACTAATATTATTGTT [CACACA_site1640]  10.1
68. AATATTGCACCATTTTGTACATAATATATTCAAATA [XGTACX_site475]  10.3
69. TAAATGTCCTTATTTGCACACACACCCATAAGAAAT [CACACA_site3185]  10.4
70. ATAATATTATACTTTGCACACATCTGAAATGACATA [CACACA_site3952]  10.4
71. GTCCTCATCCACTATGCACACAAAAAAGAAATACAC [CACACA_site9131]  10.5
72. TGTCCTTATTTGCACACACACATATAAGAAATTTAA [CACACA_site7485]  10.5
73. TATTTCTTTTGGTTGGTGCATAAAATAATACAATAT [GTGCAC_site9916]  10.5
74. ACCAATAAATATTTGGTGCATACATATATATATATA  10.5
75. ATATACTTATATATTGCACACATCTAATATTTTGAA [CACACA_site3165]  10.5
76. ATTTTGTGCGCACACACATGCAAAAAGAAATATGAT [TGCATGCA_site261]  10.5
77. TATCCTTATATTTGCACACACACACCCTAAAATGAA [CACACA_site1029]  10.6
78. AATGTCCTTATTTGCACACACACATATAAGAAATTT [CACACA_site3186]  10.6
79. TATCCTTATATTTGCACACACACACTAGAAAATGAA [CACACA_site4714]  10.7
80. GTATTCATTCCTTGAGTGCAATTGCAATAAATAAAA  10.7
81. TATAAGGCAATAATAGTGCACTAAGATATATAATGA  10.7
82. TAAAAAAAAACATGTGCACACGTTTTATCTACATAA [CACACA_site2336]  10.8
83. TTTGTTCTTTTTGAAGTGCACTGAAATATAACAAAA  10.9
84. ATTTTCTTTCTATGCACACGCACGTATTTGCACCCA [CACACA_site3350]  10.9
85. TCCTTATATTTGCACACACACACAAGAAAATGAAAA [CACACA_site6613]  11
86. TATCTTACTTTTTGCACACACTAATATTATTGTTTA [CACACA_site4990]  11.1
87. GTGGACGAAATAGTTGTAAATTTATGTGCAAACCTC [XGTACX_negctrl_site564]  11.2
88. TATGTATATATTTGTGCACACCAAAGTTTGATTTTA [CACACA_site1861]  11.4
89. TGTATATATTTGTGCACACCAAAGTTTGATTTTATT [CACACA_site1860]  11.4
90. AATATATTGCACCATTGGACCTGAATAATTCTTCCA [CACACA_negctrl_site1071]  11.4
